# Source: PubChem BioAssay
# Hits are enriched below; roughly 10% of the tested compounds scored in any of these assays.
# GPT2 inh: GPT2 alanine aminotransferase inhibition. Potency, µM (highest dose often 57.7 µM), for inactives: at the top dose activity change, negative = inhibition, most hits filed as inhibitors. Q8TD30. Recombinant GPT2, coupled pyruvate oxidase/HRP Amplex Red fluorescence. 100,000 tested, 0.25% active; note: % is set by controls: 0 for no effect and ±100 for the full control effect; nearly all actives have a fitted effect of over 60% in size
# Target sequence (Q8TD30 whole entry, looked up): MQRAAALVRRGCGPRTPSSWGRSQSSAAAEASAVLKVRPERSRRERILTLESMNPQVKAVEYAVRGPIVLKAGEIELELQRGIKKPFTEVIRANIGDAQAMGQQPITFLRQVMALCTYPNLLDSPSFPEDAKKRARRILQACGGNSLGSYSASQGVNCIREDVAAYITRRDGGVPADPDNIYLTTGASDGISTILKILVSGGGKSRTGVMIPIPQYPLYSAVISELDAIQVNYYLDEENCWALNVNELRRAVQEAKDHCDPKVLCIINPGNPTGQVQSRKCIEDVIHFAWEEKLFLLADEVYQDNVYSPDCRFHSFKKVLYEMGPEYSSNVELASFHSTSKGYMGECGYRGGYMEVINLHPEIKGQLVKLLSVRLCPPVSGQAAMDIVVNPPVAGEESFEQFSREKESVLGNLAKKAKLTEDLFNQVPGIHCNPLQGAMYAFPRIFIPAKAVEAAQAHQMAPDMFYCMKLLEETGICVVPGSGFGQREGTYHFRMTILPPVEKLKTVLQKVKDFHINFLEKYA
#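 Recombinant GPT2 (10ng/uL) with 250uM a-KG and 2mM L-alanine, 30 min at room temperature, in HEPES pH 7.5 buffer. Pyruvate detected by pyruvate oxidase/HRP/Amplex Red fluorescence after 30 min in the dark; AOA (50uM) as positive control.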
# HEK293 tox: HEK 293 cell cytotoxicity; Potency, µM (highest dose often 115 µM), inactives show top-dose activity change, negative = cytotoxicity, usual class: inhibitors; 94,000 tested, 6.6% active; HEK 293 viability, ATP luminescence (CellTiter-Glo), 48-72 h; AID 1345083; note: % is set by controls: 0 for no effect and ±100 for the full control effect; nearly all actives have a fitted effect of over 60% in size
#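 Luminescence from cellular ATP, measured with CellTiter-Glo, indicates HEK 293 viability. Cells plated at 250 cells/well are treated with compound for 48 or 72 hr at 37 degree Celsius before reagent addition.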
# NIH3T3 tox: NIH 3T3 cell cytotoxicity; NIH 3T3 viability, CellTiter-Glo ATP luminescence, 48-72 h; 94,000 tested, 4.3% active; Potency, µM (highest dose often 96.7 µM), inactives show at the highest dose activity change, negative = cytotoxicity, actives largely listed as inhibitors; AID 1345082; note: % is set by controls: 0 for no effect and ±100 for the full control effect; nearly all actives have a fitted effect of over 55% in size
#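 Cytotoxicity is measured as loss of cellular ATP: NIH 3T3 cells (400/well) are exposed to compound for 48 or 72 hr at 37 °C, then CellTiter-Glo luminescence is imaged after 10 min at room temperature.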
# hNpr1 antagonist: antagonists of human natriuretic peptide receptor Npr1 | HEK293 hNpr1 GloSensor cGMP, ANP-stimulated luminescence | Potency, µM (top dose mostly 46.3 µM), inactives show at the top dose activity change, negative = inhibition, actives largely listed as inhibitors | AID 1347048 | 76,000 tested, 1.6% active; calls by dose curve; note: % is set by controls: 0 for no effect and ±100 for the full control effect; nearly all actives have a fitted effect of over 60% in size
#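 HEK293 cells stably expressing human Npr1 and cGMP GloSensor pGS-40F, loaded 2 h with 2% GloSensor reagent, given compound 30 min at room temperature. Luminescence read before and 20 min after 0.1 nM hNppA.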
# Luciferase inh: inhibitors of firefly (Photinus pyralis) luciferase; P08659; purified P. pyralis luciferase, luminescence, biochemical; Potency, µM (series often up to 115 µM), actives largely listed as inhibitors; 76,000 tested, 2.5% active; AID 1347043; note: % is set by controls: 0 for no effect and ±100 for the full control effect; nearly all actives have a fitted effect of over 65% in size
#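 Purified 10nM P. pyralis luciferase with 10uM D-luciferin and 10uM ATP in 50mM Tris acetate pH 7.5, 10mM Mg acetate, 0.01% Tween-20, 0.05% BSA. qHTS titration; luminescence read by CCD imager.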
# NPR1 antag cnf: hNpr1 antagonism, confirmation assay. shares compounds with hNpr1 antagonist. HEK293 hNpr1 cGMP GloSensor luminescence, ANP-stimulated. Potency, µM (highest dose often 57.6 µM), for the others: at the top dose activity change, negative = inhibition, usual class: inhibitors. 1,400 tested, 76% active. AID 1347044; calls by dose curve; note: nearly all actives have a fitted effect of over 70% in size
# Npr2 selectivity: antagonizes human Npr2, subtype selectivity check | HEK293 hNpr2 GloSensor cGMP luminescence, CNP-stimulated | Potency, µM (top dose mostly 57.6 µM), inactives show at the top dose activity change, negative = inhibition, hits mostly inhibitors | shares compounds with hNpr1 antagonist | 1,400 tested, 67% active; calls by dose curve; note: nearly all actives have a fitted effect of over 70% in size
# FLuc inh counter: inhibits firefly luciferase, false Npr1 antagonist flag; shares compounds with hNpr1 antagonist; purified FLuc enzyme, luminescence, Km substrate; Potency, µM (highest dose often 57.6 µM), for inactives: top-dose activity change, negative = inhibition, actives largely listed as inhibitors; 1,400 tested, 0.7% active; note: 0% is about no effect
# GloSensor cGMP: control cell line activity, Npr1 antagonist counter-screen | shares compounds with hNpr1 antagonist | HEK293 GloSensor cGMP, SNP-stimulated, luminescence | Potency, µM (series often up to 57.6 µM), without a hit: top-dose activity change, negative = inhibition, hits mostly inhibitors | 1,400 tested, 69% active | AID 1347051; calls by dose curve; note: % is set by controls: 0 for no effect and ±100 for the full control effect; nearly all actives have a fitted effect of over 70% in size
# The depositor's hits bear a star; i = inactive; ? = inconclusive; / = no result shown; [ ] = another dose, or the depositor's remark. Unless noted, calls come from the whole dose curve; as a rule, active = well fitted curve in the direction sought with a large enough effect; inconclusive = small, poorly fitted or top-dose-only effect, or another doubt; inactive = no such curve, though single readings can be large; an effect the other way counts as inactive or inconclusive. Potency is the fitted concentration of half-maximal effect.
SMILES,GPT2 inh,HEK293 tox,NIH3T3 tox,hNpr1 antagonist,Luciferase inh,NPR1 antag cnf,Npr2 selectivity,FLuc inh counter,GloSensor cGMP
Cc1ccc(C2Cn3nnc(C(=O)N4CCN(C(=O)c5cccc(C)c5)CC4)c3CO2)cc1 (stereo unspecified),i,45µM*,?,11µM*,i,22µM*,22µM*,-1%,19µM*
CCc1ccc(CNC(=O)C2CCN(c3cc(C(F)(F)F)ncn3)CC2)cc1,i,?,?,14µM*,i,22µM*,17µM*,4%,14µM*
COc1ccc([S+](=O)([O-])N2CCC3(CC2)OCCN(c2ccc(F)cc2)C3=O)cc1,-13%[88.5 µM],?,?,?,i,31µM*,?,-2%[86.2 µM],31µM*
COc1ccccc1CN1CCCn2nc(C)c(-c3ccccc3C(N)=O)c21,-13%[88.5 µM],22µM*,?,14µM*,i,13µM*,31µM*,1%[86.2 µM],9.9µM*
O=C(c1cc(F)ccc1Cl)N1CCC(Cc2nc(-c3ccccc3)no2)CC1,i,50µM*,?,11µM*,i,14µM*,15µM*,-12%,12µM*
O=C(Cc1ccc(N(Cc2cccc(F)c2)C(=O)c2ccco2)cc1)NCc1ccccc1,i,?,?,-23%,i,/,/,/,/
COC(=O)CO[C@@H]1CO[C@H]2[C@@H]1OC[C@@H]2n1cc(-c2ccccn2)nn1,-3%[88.5 µM],i,i,-2%[70.6 µM],i,/,/,/,/
CCOC(=O)C1CCCN(C(=O)c2cn3cc(-c4cccnc4)sc3n2)C1 (stereo unspecified),i,-2%[172 µM],-16%[138 µM],/,/,/,/,/,/
O=C(c1ccc(F)cc1Cl)N1CCC(Cc2nc(-c3ccccc3)no2)CC1,-26%,?,?,5.6µM*,i,5.4µM*,5.4µM*,-1%,4.3µM*
COC(=O)[C@@H]1Cc2ncn(Cc3ccc(Cl)cc3)c2CN1Cc1cccc(C#N)c1,i,63µM*,?,?,i,?,?,-1%[86.2 µM],?
CC(=O)NCCNC(=O)c1cccc(-c2ccc(C(F)(F)F)cc2)c1,i,-17%,-35%,/,/,/,/,/,/
Cc1nn2c(c1-c1ccccc1-c1ccccc1)N(Cc1cccc(O)c1)CCC2,-7%[88.5 µM],?,?,2.2µM*,i,3.1µM*,5µM*,-1%[86.2 µM],3.5µM*
O=C(N[C@H]1CO[C@H]2[C@@H]1OC[C@@H]2n1nnnc1Oc1ccc(-n2ccnc2)cc1)c1ccc(C(F)(F)F)cc1,i,35µM*,-33%,11µM*,i,17µM*,14µM*,2%,15µM*
COc1ccc(C(=O)N2CCCCCCNC(=O)[C@@H]3C[C@@H](c4nc(C(C)C)no4)C[C@@H]32)cn1,5%,-3%,-9%,-8%,i,/,/,/,/
O=C(c1ccc2c(c1)OCO2)N1CCCN(c2cc(-c3ccc(Br)cc3)[nH]n2)CC1,?,?,?,18µM*,i,24µM*,24µM*,2%,31µM*
O=C(c1ccoc1)N1CC(Oc2ccccc2-c2nc(C3CC3)no2)C1,0%,?,-13%,3%,i,/,/,/,/
O=C(CN1C(=O)NC(c2ccc(Cl)cc2)C2=C1COC2=O)Nc1ccc(F)c(Cl)c1 (stereo unspecified),?,?,40µM*,?,i,?,?,-6%,?
O=C(Nc1ccccc1)N1CCn2c(nn(-c3ccc(C(F)(F)F)cc3)c2=O)C1,-14%,45µM*,?,?,i,?,?,-2%[86.2 µM],?
COCCN1CCOc2nc(-c3cc4ccccc4o3)ncc2C1=O,-7%[88.5 µM],?,?,13µM*,i,9.9µM*,9.9µM*,0.5µM*,7.9µM*
O=C(CCc1ccccc1)N1C[C@H]2OC(=O)N(CCCN3CCOCC3)[C@H]2C1,1%,-7%,5%,0%,i,/,/,/,/
O=C1CCNCCCC(C(=O)NCc2ccccc2)CCN1 (stereo unspecified),i,-10%,-24%,-6%,i,/,/,/,/
Cc1ccccc1CN1CCc2nc(C(=O)NCc3ccncc3)oc2CC1,i,?,?,22µM*,i,31µM*,31µM*,-2%[86.2 µM],25µM*
CC(C)c1nncn1C1CCN(S(=O)(=O)c2ccc(Br)s2)CC1,i,?,?,11µM*,i,24µM*,?,2%,22µM*
CC(C)(C)CN1CCOC[C@H]1c1ncc(-c2ccc(F)cc2F)[nH]1,i,?,?,-5%[70.6 µM],i,/,/,/,/
COc1ccc(CC(=O)NC2CCN(c3ccnc4ccnn34)CC2)cc1,i,-12%,-20%,/,/,/,/,/,/
O=C(c1ccncc1)N1CC2CCC(C1)N2Cc1ccc(-c2ccccc2)cc1,3%,?,?,?,i,4.3µM*,5.4µM*,-3%,4.8µM*
Cc1nn2c(c1-c1ccnn1C(C)C)N(C(=O)C(C)C)CCC2,-10%[88.5 µM],i,?,5%[70.6 µM],i,/,/,/,/
O=C(CN1CC2CC(C1)[C@H]1CCCC(=O)N1C2)NCc1cc(F)ccc1F (stereo partly specified),i,-3%,i,-1%,i,/,/,/,/
Cc1nnc2ccc(N3CCCN(C(=O)c4ccccc4F)CC3)nn12,/,i,-12%,/,/,/,/,/,/
